Rows were chosen to be rich in hits. Some 8% of all compounds tested hit in one or more screens of this group.
MCF10A rereplic: A quantitative high throughput screen for small molecules that induce DNA re-replication in MCF 10a normal breast cells | MCF 10A DNA re-replication, Hoechst nuclear intensity, 48 h | Potency, µM (series often up to 46.1 µM), for inactives: at the top dose activity, positive = re-replication, actives largely listed as activators | actives 2.9% (n = 350,000); note: % of control where 0% means no effect; nearly all actives have a fitted effect of over 50% in size
SW480 rerep: A quantitative high throughput screen for small molecules that induce DNA re-replication in SW480 colon adenocarcinoma cells; actives 1.8% (n = 340,000); AID 624297, 2012; SW480 DNA re-replication, Hoechst DNA content imaging, 48 h; Potency, µM (top dose mostly 46.1 µM), for the others: at the highest dose re-replication activation, hits mostly activators; note: % of control where 0% means no effect; nearly all actives have a fitted effect of over 55% in size
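Treated cells incubate 48 hr (37 C, 5% CO2), are stained 40 min with Hoechst, and nuclear fluorescence is enumerated; a rise in nuclei with high DNA signal marks re-replication.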
KB-3-1 cytotox: qHTS assay for MDR1-selective chemotherapeutics: Primary screen using the parental adenocarcinoma cell KB-3-1; KB-3-1 viability, CellTiter-Glo ATP luminescence, 72 h; Potency, µM (highest dose often 46.1 µM), most hits filed as cytotoxic; AID 1347075, 2019; actives 1.4% (n = 400,000); note: % is set by controls: 0 for no effect and ±100 for the full control effect; nearly all actives have a fitted effect of over 60% in size
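Parental KB-3-1 adenocarcinoma cells in phenol-red-free DMEM with 10% FBS were pin-treated with compounds at several concentrations, incubated 72 h at 37 °C, and viability read by CellTiter-Glo luminescence; concentration-effect curves were fitted after normalization.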
HT1080 IDH1KD tx: qHTS for induction of synthetic lethality in tumor cells producing 2HG: qHTS for the HT-1080-IDH1KD cell line; HT-1080 IDH1 knockdown viability, ATP luminescence, 48 h; actives 2% (n = 360,000); Potency, µM (series often up to 46.1 µM), without a hit: top-dose activity, negative = toxicity, most hits filed as cytotoxic;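 note: 0% = DMSO wells and -100% = cell-free medium wells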
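Luminescent ATP read-out (CellTiter-Glo, 10 min at room temperature) after 48 h compound exposure at 37 °C gave viability of IDH1-knockdown HT-1080 cells. Activity was normalised to DMSO and cell-free wells, then fitted as concentration-response curves.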
HT1080NT lethal: qHTS for induction of synthetic lethality in tumor cells producing 2HG: qHTS for the HT-1080-NT fibrosarcoma cell line. HT-1080-NT fibrosarcoma viability, CellTiter-Glo ATP luminescence, 48 h. Potency, µM (doses to about 46.1 µM), for inactives: at the highest dose activity, negative = less viability, usual class: cytotoxic. actives 1.6% (n = 360,000). AID 686970, 2013;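 note: NT is the 2HG producing partner of a matched IDH1 knockdown line; 0% = DMSO-treated cells and -100% = media-only wells without cells; nearly all actives have a fitted effect of over 55% in size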
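A 48-hour cytotoxicity screen used HT-1080-NT cells plated 2 hours before compound delivery. ATP-based CellTiter-Glo luminescence measured viability, normalized to DMSO and no-cell controls.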
KB-V1 cytotox: qHTS assay for MDR1-selective chemotherapeutics: Primary screen using the drug-selected MDR subline cells KB-V1; KB-V1 MDR cells viability, CellTiter-Glo, 72 h; Potency, µM (titrated, usually from 46.1 µM), actives largely listed as cytotoxic; actives 3.4% (n = 400,000); note: % is set by controls: 0 for no effect and ±100 for the full control effect; nearly all actives have a fitted effect of over 60% in size
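Drug-selected KB-V1 cells, grown in DMEM lacking phenol red with 10% FBS, receive compound titrations; after three days at 37 degrees C, surviving cell ATP is quantified by CellTiter-Glo luminescence and responses normalized and curve-fitted.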
* marks the source's active call; other numbers are inactive results; i = inactive; u = inconclusive; x = no result given; [ ] = another dose, or the depositor's remark. Calls come from the whole dose curve; as a rule, active = well fitted curve in the direction sought with a large enough effect; inconclusive = small, poorly fitted or top-dose-only effect, or another doubt; inactive = no such curve, though single readings can be large; an effect the other way counts as inactive or inconclusive. Potency is the fitted concentration of half-maximal effect.

SMILES	MCF10A rereplic	SW480 rerep	KB-3-1 cytotox	HT1080 IDH1KD tx	HT1080NT lethal	KB-V1 cytotox
Cc1cc(NC(=O)CSc2nc(C3CCCCC3)nc3ccccc23)no1	6%	13%	u	5%[9.24 µM]	-1%	i
CCCOc1ccc(-c2nn(-c3ccccc3)cc2/C=C2\SC(N)=NC2=O)cc1	4.6µM*	u	i	-8%	-10%	i
O=C(N/N=C/c1cc(Br)c(O)c(Br)c1O)c1cccnc1	12%	u	u	10µM*	u	i
CCOC(=O)C1CCN(c2ncnc3c2nc2n3CCCCC2)CC1	x	x	i	x	x	i
Cc1ccc(C)c(OC(=O)C2CSC3(C)CCC(=O)N23)c1C (centres undefined)	0%	-14%	16µM*	-2%	0%	i
O=C(NCC(c1cccnc1)N1CCN(c2ccccc2)CC1)C1CCCCC1 (centres undefined)	-7%	1%	i	-3%	0%	21µM*
O=C(C[C@H]1C[C@H](C(=O)N2CCOCC2)[C@@]2(CCC3CCCC3)c3[nH]c4cc(-c5ccco5)ccc4c3CCN2C1=O)NCCN1CCOCC1	u	u	u	u	-19%	i
CSc1nsc(SC)c1NC(=O)Nc1ccccn1	-2%	2%	i	u	-25%	15µM*
O=S1(=O)CCO[C@H]2CCCC[C@@H]2N1Cc1ccc(Cl)cc1	x	x	i	x	x	u
O=C1CC(=Nc2ccccc2)NN1c1ccccc1	u	4%	u	u	18µM*	i
CN(Cc1ccccc1)C(=O)C1CCC(CNS(=O)(=O)c2cccc3cccnc23)CC1 (centres undefined)	24%	u	i	-5%	-2%	9.2µM*
O=C(CN1C(=O)CCc2cc(S(=O)(=O)N3CCOCC3)ccc21)NCc1ccccc1Cl	x	x	i	x	x	i
CCc1nc(Nc2ccc(OC)cc2OC)c2oc3ccccc3c2n1	u	u	i	15µM*	u	i
O=C(CCC1N=C2c3ccccc3N=C(SCc3cccc(F)c3)N2C1=O)NCc1cccs1 (centres undefined)	x	x	i	x	x	u
COc1ccc2c(c1OC)c(=O)n1c3ccc(OC(C)C(=O)NCCN4CCOCC4)cc3c3ccnc2c31 (centres undefined)	-5%	u	i	-4%	-4%	i
COc1cccc2sc3cc(NCc4ccc(C)o4)ccc3c(=O)c12	21µM*	18µM*	i	0%	-10%	i
COc1cccc(Cn2c(=O)n(CCc3ccccc3)c(=O)c3c2c2cc(OC)ccc2n3C)c1	x	x	i	x	x	i
O=C(NCc1ccccc1Cl)C1CCN(c2cnccn2)CC1	0.52µM*	-2%	i	2%	0%	i
CCOC(=O)c1sc(NC(=O)Nc2ccc(F)cc2)nc1C	13%	-9%	u	-2%	-7%	u
CCN(Cc1ccccc1)C(=O)C(CC(C)C)NS(=O)(=O)c1ccc2c(c1)CCN2C(C)=O (centres undefined)	x	x	i	x	x	i
Cc1nc(N2CCN(S(=O)(=O)c3cccc4nonc34)CC2)c2c3c(sc2n1)CCCC3	18µM*	1%	i	19%[9.24 µM]	6%	i
COc1ccc(CN2C(=O)/C(=C/c3ccncc3)SC2=S)cc1	23µM*	u	i	u	u	i
COc1ccc(/C=C/c2nc(C#N)c(N3CCCCC3)o2)cc1OC	x	x	i	x	x	i
Cc1ccc(/C=N/NC(=O)c2ccc3ccccc3c2)s1	4.6µM*	4.1µM*	5.8µM*	2.3µM*	u	u
Cc1ccc(N(CC(=O)NCCSc2nc3ccccc3s2)S(=O)(=O)c2ccccc2)c(C)c1	7%	18%	u	-20%	-7%	8.2µM*
SMILES	MCF10A rereplic	SW480 rerep	KB-3-1 cytotox	HT1080 IDH1KD tx	HT1080NT lethal	KB-V1 cytotox
O=C(COc1ccc(F)cc1)Nc1ccccc1C(=O)OCc1cc(=O)n2ccsc2n1	x	x	i	x	x	i
COc1ccc(Cc2nn3c(-c4ccccc4OC)nnc3s2)cc1	-2%	-12%	i	1%	-4%	u
COc1ccc(/C=C/c2cc(-c3ccc(C)cc3)o[n+]2C)cc1	u	u	u	6.5µM*	15µM*	i
CC(C)Cc1nc(N2CCN(C(=O)c3ccco3)CC2)c(C#N)c2c1CCCC2	23µM*	85%	i	u	u	i
Cc1oc2ccc(O)c(CN3CCCC(C)C3)c2c1C(=O)Nc1ccccc1 (centres undefined)	x	x	u	x	x	i
CC(=O)Nc1cc(C(=O)Nc2ccc3c(c2)N(C)C(=O)c2ccccc2S3)ccc1C	x	x	4.1µM*	x	x	u
Cc1ccc(OCC(=O)N(C)CC(=O)Nc2ccccc2Cl)c([N+](=O)[O-])n1	-2%	-1%	i	-23%	-2%	18µM*
CCOC(=O)Cn1c(=O)n(C2CCCCC2)c2nc(-c3ccc(OC)cc3)nc(C(N)=O)c21	x	x	u	x	x	i
CN1CCCC(n2nc(Cc3ccc(Cl)cc3)c3ccccc3c2=O)CC1 (centres undefined)	42%	-28%	6.5µM*	4.1µM*	5.2µM*	u
Cc1ccc2[nH]c(=O)c(CN(C(=O)c3cccc(Cl)c3)C(C)(C)C)cc2c1	x	x	i	x	x	i
COc1ccc(CC(C#N)(CO)c2nc3ccccc3[nH]2)cc1 (centres undefined)	2%	21µM*	u	-15%	-2%	u
Cc1c(C)n(Cc2ccc(F)cc2)c2ccc(C(=O)N3CCN(c4ccc(Cl)cc4)CC3)cc12	x	x	i	x	x	i
COc1ccccc1-c1cc(=O)c2c(O)ccc([N+](=O)[O-])c2o1	-8%	2%	21µM*	14%	5%	4.6µM*

Assay outcomes (PubChem)
